Laboratory results from PubChem BioAssay (NCI).
About 79,000 compounds went through this panel and 15% of them were active in at least one assay; those are over-represented in the sample as a whole. Rule as the data show it: active = growth inhibition above about 70%; inactive = the rest.

Key:
[1] = NCI Yeast Anticancer Drug Screen. Data for the rad50 strain (AID 155);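 also: 0% = growth of vehicle-only cultures of the same strain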; settings: S. cerevisiae rad50 strain growth inhibition; at 50.0 µM; stronger effect = higher value
Outline: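 Vehicle-treated cultures provide the reference for the growth inhibition reported for compound-exposed, repair-deficient yeast.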

[2] = NCI Yeast Anticancer Drug Screen. Data for the mec2-1 strain (AID 157); settings: S. cerevisiae mec2-1 strain, at 50.0 µM, stronger effect = higher value
Outline: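 Using mec2-1 yeast: add compound, measure growth, express inhibition versus vehicle-treated cultures.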

[3] = NCI Yeast Anticancer Drug Screen. Data for the sgs1 mgt1 strain (AID 161);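 also: 0% = growth of cultures given vehicle only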; settings: S. cerevisiae sgs1 mgt1 strain, at 50.0 µM, stronger effect = higher value
Outline: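 Compounds are added to genetically altered yeast, and growth is compared with cultures given vehicle alone to give percent inhibition.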

[4] = NCI Yeast Anticancer Drug Screen. Data for the cln2 rad14 strain (AID 165);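 also: 0% = growth equal to vehicle treated cultures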; settings: S. cerevisiae cln2 rad14 strain, at 50.0 µM, stronger effect = higher value
Outline: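 Yeast strain cln2 rad14, bearing defects in cell cycle control and DNA repair, serves as the test system; values reflect growth inhibition compared with vehicle.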

[5] = NCI Yeast Anticancer Drug Screen. Data for the bub3 strain (AID 167); settings: S. cerevisiae bub3 mutant strain, at 50.0 µM, stronger effect = higher value
Outline: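 Mutant yeast screening strain plus compound; vehicle-treated cultures serve as the 0% inhibition reference.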

[6] = NCI Yeast Anticancer Drug Screen. Data for the mlh1 rad18 strain (AID 175); settings: S. cerevisiae mlh1 rad18 strain growth inhibition; at 50.0 µM; stronger effect = higher value
Outline: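 Steps: expose repair-defective yeast to compound; measure growth; express inhibition against vehicle-treated controls.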

Measured: growth inhibition

COC(=O)C1C(=O)N(C)c2cc(C)c(C)cc2C1(C)C (configuration not stated)
inactive: [1] 7.55% | [2] -9.4% | [3] 1.6% | [4] 5.8% | [5] 24.9% | [6] -3.9%

c1ccc2c(-c3cnc(-c4ccc(-c5ncc(-c6cccc7ccccc67)o5)cc4)o3)cccc2c1
inactive: [1] -14.9% | [2] -2.45% | [3] 0.5% | [4] -52.6% | [5] -1.1% | [6] -16.4%

c1ccc(CC2=NCCc3ccccc32)cc1
inactive: [1] -16.4% | [2] -28.3% | [3] -3.3% | [4] 1.15% | [5] -2.6% | [6] -8.7%

CN(C)/C=N/NC(=O)C(O)(c1ccccc1)c1ccccc1
inactive: [1] -7.45% | [2] 9.8% | [3] -7.85% | [4] -0.25% | [5] 1.55% | [6] 7.15%

CC(C)(C)N=c1n(C(C)(C)C)oc(=O)n1C(C)(C)C
inactive: [1] -11.8% | [2] -34% | [3] -25.1% | [4] -2.95% | [5] -27.9% | [6] -11.9%

O=C(/C=C/c1ccccc1)c1ccc(Oc2ccccc2)cc1
inactive: [1] -13.2% | [2] -12.8% | [3] -12.9% | [4] -39.5% | [5] 7.5% | [6] -14.8%

COC(=O)/C=C(\C)Nc1cccc([N+](=O)[O-])c1
inactive: [1] -15.2% | [2] -0.65% | [3] -18.9% | [4] -36.9% | [5] -0.75% | [6] -7.3%

O=C(O)/C=C\C(=O)Nc1ccccc1Cl
inactive: [1] -12.8% | [2] -9.95% | [3] 10.9% | [4] 6.85% | [5] 13.4% | [6] -10.8%

COc1ccc(/C(=N\NC(=O)C(=O)NN)C(c2ccc(OC)cc2)C2(O)C(=O)Nc3ccccc32)cc1 (configuration not stated)
inactive: [1] -19.6% | [2] -20.2% | [3] -22.6% | [4] -65.1% | [5] 12.9% | [6] -18.1%

CC1CN(CNC(=O)NCN2CC(C)OC(C)C2)CC(C)O1 (configuration not stated)
inactive: [1] 15.7% | [2] -3.7% | [3] 24.8% | [4] 11.9% | [5] 0.95% | [6] -0.8%

C[S+](C)CC(=O)c1ccccc1O
inactive: [1] -2.55% | [2] -9.7% | [3] 2.2% | [4] -62.4% | [5] 3.4% | [6] -0.6%

[N-]=[N+]=Nc1ccccc1-c1ccc([N+](=O)[O-])cc1
inactive: [1] -12.9% | [2] -11.5% | [3] 11.1% | [4] -32.2% | [5] 1.2% | [6] 29.6%

CCOC(=O)C(CCCOC1CCCCO1)(C(=O)CC)c1ccccc1 (configuration not stated) (tested in a mixture with another compound)
inactive: [1] 25.4% | [2] -7.05% | [3] -6.25% | [4] 2.3% | [5] 1.9% | [6] -3.05%

CCC(c1ccc2oc(C)cc2c1)C(CC)c1ccc2oc(C)cc2c1 (configuration not stated)
inactive: [1] -15.4% | [2] -4.9% | [3] -3.45% | [4] 13.2% | [5] 45% | [6] -23.2%

NC(CCC1CCCCC1)C(=O)O (configuration not stated)
inactive: [1] -7.75% | [2] 6.8% | [3] 0.5% | [4] -3.65% | [5] 22.6% | [6] 3.7%

Cc1cc(=O)[nH]c2c(C)cccc12
inactive: [1] 4% | [2] 28.2% | [3] 11.8% | [4] -4.5% | [5] -0.4% | [6] 16.6%

Cc1cc([N+](=O)[O-])c(Cl)cc1Cl
inactive: [1] -22.8% | [2] 25.3% | [3] -9.35% | [4] 26.5% | [5] 12.2% | [6] 5.5%

CC1(C)N=C(C2CCCN2C(=O)OCc2ccccc2)OC1=O (configuration not stated)
inactive: [1] -43% | [2] -20.7% | [3] -38.1% | [4] -1.75% | [5] 12.3% | [6] -28.6%

CCC1(C)CCC(C)(CC)c2cc(C)ccc21 (configuration not stated)
inactive: [1] 9.9% | [2] 9.15% | [3] -6.95% | [4] -16.8% | [5] 8.4% | [6] 25.9%

O=P(O)(c1ccccc1Br)c1ccccc1Br
inactive: [1] 43.5% | [2] 10.6% | [3] 28% | [4] 26.2% | [5] 4.65% | [6] 20.2%

COC1=CC(=O)C=C(OC)C1=O
inactive: [1] -2.55% | [2] -12.8% | [3] -28.6% | [4] 6.25% | [5] -25.4% | [6] -11.6%

O=C(CCCCC(=O)N1CCOCC1)N1CCOCC1
inactive: [1] -9.3% | [2] -21.9% | [3] -2.45% | [4] -19.6% | [5] 2.1% | [6] -9.4%

CCC(O)(C#CCl)CC
inactive: [1] 11.6% | [2] -10.9% | [3] 10% | [4] 10.2% | [5] -29.1% | [6] 11.1%

[N-]=[N+]=Nc1ncnc2c1sc(=S)n2-c1ccccc1
inactive: [1] -6.65% | [2] 21.1% | [3] -24.1% | [4] 3.6% | [5] 15.8% | [6] -2.4%

CCc1cccc(C)c1NC(=O)C1=C(C)NC(C)=C(C(=O)Nc2c(C)cccc2CC)C1c1ccc([N+](=O)[O-])cc1
inactive: [1] 40.8% | [2] 34.2% | [3] 42.2% | [4] 18.4% | [5] 36.9% | [6] 46.7%

CCCCCCCCCCCCCCCCSc1ccc2ccccc2c1
inactive: [1] 37.9% | [2] -13.8% | [3] 41.3% | [4] -7.5% | [5] -3.45% | [6] 0.2%

Nc1ccc(S(=O)c2ccc(N)cc2)cc1
inactive: [1] 27.9% | [2] -14.1% | [3] 8.25% | [4] 20.8% | [5] 18.6% | [6] 33.1%

CC(=O)c1ccco1
inactive: [1] 17.8% | [2] 16.4% | [3] -5.15% | [4] -43% | [5] 1.25% | [6] 13.1%

COc1ccc(CC(=O)OCC2CCCO2)cc1OC (configuration not stated)
inactive: [1] -8.5% | [2] -1.25% | [3] 9.9% | [4] -20.6% | [5] 5.6% | [6] 4%

O=c1c2cc(-c3ccccc3)sc2nc2n1N=C(c1ccccc1)CS2
inactive: [1] -1.35% | [2] -2.7% | [3] -12.9% | [4] 21.3% | [5] -2.85% | [6] -18.6%

Clc1c(Cl)c(CBr)c(Cl)c(-c2c(Cl)c(Cl)c(Cl)c(CBr)c2Cl)c1Cl
inactive: [1] 2.15% | [2] -4.1% | [3] -2.55% | [4] -25.7% | [5] 2.45% | [6] -1.1%

COC(=O)c1ccc(-c2nc(C#N)c(N)o2)cc1
inactive: [1] 5.9% | [2] 19.1% | [3] -11.1% | [4] -1.45% | [5] -14.8% | [6] -43%

COc1cc(Br)c(Br)cc1Br
inactive: [1] 6.8% | [2] 4.35% | [3] -17.7% | [4] 12.5% | [5] 4.9% | [6] 10.5%

O=C(Nc1ccc(S(=O)(=O)Nc2nccs2)cc1)c1cccnc1Nc1cccc(Cl)c1
inactive: [1] 36.6% | [2] 8.5% | [3] 22.2% | [4] 1.15% | [5] 13.4% | [6] 61.2%

COC(=O)/C=C/c1ccc(OC)c(OC)c1
inactive: [1] 22.3% | [2] 0.4% | [3] 13.6% | [4] -2.2% | [5] 64.5% | [6] 50%

CCC(CCCCCc1ccccc1)(C(=O)O)C(=O)O
inactive: [1] -0.7% | [2] 10.8% | [3] 21.7% | [4] -55% | [5] -5.2% | [6] -2.95%

CCCCN(CCCC)CC(O)c1cc(-c2cccc(I)c2)nc2c(Cl)cc(Cl)cc12 (configuration not stated)
inactive: [1] 38.6% | [2] 4.4% | [3] -4.75% | [4] -11.1% | [5] -6.15% | [6] 29.3%

CC(=O)N(C(C)=O)c1ccccc1/C=C1\CCOC1=O
inactive: [1] -16.4% | [2] -18.9% | [3] -2.25% | [4] -5.05% | [5] 11.6% | [6] -17.6%

CCCCN(CCCC)CCCNC(=O)OCC
inactive: [1] -4.2% | [2] -22.9% | [3] -7% | [4] 14.6% | [5] -26.8% | [6] -6.2%

CCCC(C)c1ccc(C(=O)O)cc1 (configuration not stated)
inactive: [1] 10.2% | [2] -10.7% | [3] 4.45% | [4] 11.2% | [5] -18.1% | [6] 20.9%

CC(=O)Nc1ccc2nc(C)cc(Cl)c2c1
inactive: [1] 25.5% | [2] -3.45% | [3] 9.4% | [4] -8.8% | [5] 6.55% | [6] 4.35%

Cc1ccc(S)c(C(O)(C(F)(F)F)C(F)(F)F)c1
inactive: [1] -4.75% | [2] 3.65% | [3] 11.7% | [4] 3.55% | [5] 8.3% | [6] 23.2%
